{"source": "ChEMBL document CHEMBL3988442", "about": "“University of Dundee, Small-Polar-MMV Screening Library” (2021)", "note": "For part of these data: Entries with a potency or affinity are not part of this list.", "data": [{"biological_target": "T1, Ubiquitin-activating enzyme e1, putative (Leishmania donovani (strain BPK282A1)) (UniProt E9BSI1)", "T1 sequence (whole entry)": "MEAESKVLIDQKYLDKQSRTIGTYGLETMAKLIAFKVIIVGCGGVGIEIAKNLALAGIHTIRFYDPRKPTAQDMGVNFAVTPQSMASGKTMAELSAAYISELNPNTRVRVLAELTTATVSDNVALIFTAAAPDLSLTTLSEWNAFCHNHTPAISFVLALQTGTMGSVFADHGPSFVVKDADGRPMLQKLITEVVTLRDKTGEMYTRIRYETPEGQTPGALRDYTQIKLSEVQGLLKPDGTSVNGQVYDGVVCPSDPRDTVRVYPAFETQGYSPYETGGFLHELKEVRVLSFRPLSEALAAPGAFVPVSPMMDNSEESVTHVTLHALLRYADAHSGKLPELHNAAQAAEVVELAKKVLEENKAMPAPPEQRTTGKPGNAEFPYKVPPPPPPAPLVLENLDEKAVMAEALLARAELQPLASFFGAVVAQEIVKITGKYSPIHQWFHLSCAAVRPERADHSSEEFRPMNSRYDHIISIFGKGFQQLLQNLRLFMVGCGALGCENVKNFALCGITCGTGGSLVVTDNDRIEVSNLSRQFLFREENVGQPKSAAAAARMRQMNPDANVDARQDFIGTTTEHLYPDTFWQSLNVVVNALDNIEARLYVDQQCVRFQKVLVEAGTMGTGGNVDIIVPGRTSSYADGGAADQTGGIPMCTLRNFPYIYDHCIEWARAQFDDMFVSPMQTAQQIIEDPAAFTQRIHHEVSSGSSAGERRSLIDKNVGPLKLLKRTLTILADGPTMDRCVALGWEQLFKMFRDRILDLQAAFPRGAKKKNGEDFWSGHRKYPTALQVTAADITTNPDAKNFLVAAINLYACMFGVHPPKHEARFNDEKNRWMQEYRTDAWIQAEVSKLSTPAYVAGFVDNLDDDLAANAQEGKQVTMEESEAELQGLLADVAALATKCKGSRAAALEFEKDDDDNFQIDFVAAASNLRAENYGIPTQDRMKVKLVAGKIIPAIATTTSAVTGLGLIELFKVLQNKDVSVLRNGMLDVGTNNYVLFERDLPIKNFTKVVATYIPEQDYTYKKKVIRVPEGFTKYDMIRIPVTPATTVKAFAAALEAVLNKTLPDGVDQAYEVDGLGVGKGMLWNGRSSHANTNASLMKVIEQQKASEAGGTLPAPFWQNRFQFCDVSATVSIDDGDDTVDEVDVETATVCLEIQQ", "test": "Leishmania donovani Ubiquitin Activating Enzyme (LdE1)", "assay_type": "functional", "parameters": "scale not given: direction of the effect not stated beside the values", "conditions": "30 µM", "units": {"Percent Effect": "%"}, "values": [{"smiles": "CNC(=O)c1cccnc1Oc1ccccc1", "Percent Effect": 19.5}, {"smiles": "O=C(CSc1ccc(F)c(F)c1)NS(=O)(=O)c1ccc2c(c1)OCCO2", "Percent Effect": 2.56}, {"smiles": "CCSCCC(=O)NS(=O)(=O)c1ccc2c(c1)OCCO2", "Percent Effect": 10.3}, {"smiles": "CC1CCCCN1Cc1ccc(-c2ccccc2C(=O)O)cc1", "note": "(stereo not given)", "Percent Effect": 4}, {"smiles": "Cc1noc(C)c1C(=O)N1CC[C@H]2C[C@@H](c3nccs3)O[C@@H]2C1", "Percent Effect": 6.49}, {"smiles": "Cn1ccc(CN2CCC(NC(=O)Cc3ccccc3)CC2)cc1=O", "Percent Effect": 5.13}, {"smiles": "O=S(=O)(c1ccccc1)N1CCCCC1c1cc[nH]n1", "note": "(stereo not given)", "Percent Effect": 9.33}, {"smiles": "COCCN(C)C[C@@H]1CCC[C@@H]2CN(c3cc(OC)ncn3)C[C@@H]21", "Percent Effect": 3.9}, {"smiles": "CC(C)NC(=O)N1CCN(Cc2ccccn2)CC2(CC(=O)N(C)C2)C1", "note": "(stereo not given)", "Percent Effect": 11.7}, {"smiles": "CCn1nc(C)c(CCNC(=O)C2CCCN(C(=O)N(C)C)C2)c1C", "note": "(stereo not given)", "Percent Effect": 0}, {"smiles": "Cc1cccc(C(=O)N2CCCN(Cc3cnn(C)c3)CC2)n1", "Percent Effect": -5.13}, {"smiles": "COCCC(=O)N1CCn2c(COCC3CC3)cnc2C1C", "note": "(stereo not given)", "Percent Effect": 1.3}, {"smiles": "c1ccc(CNC2CCc3ncnn3C2)nc1", "note": "(stereo not given)", "Percent Effect": 12.8}, {"smiles": "COCCOc1cccc(C(=O)N2CCCC(n3ccnc3C)C2)c1", "note": "(stereo not given)", "Percent Effect": 13}, {"smiles": "CC(C)N(Cc1nc2c(cnn2C)c(=O)[nH]1)c1ccccc1", "Percent Effect": 10.3}, {"smiles": "Cc1nc(CN2CCCC(CCc3ccc(F)cc3F)C2)c[nH]1", "note": "(stereo not given)", "Percent Effect": -2.7}, {"smiles": "COCC(C)N(C)C(=O)c1nc(S(C)(=O)=O)n2ccccc12", "note": "(stereo not given)", "Percent Effect": 2.56}, {"smiles": "Cc1ccccc1N1CC2(CCN(S(=O)(=O)c3cccs3)C2)CC1=O", "note": "(stereo not given)", "Percent Effect": 24.7}, {"smiles": "Cc1ccc(CN2CCCn3c(nc(Cn4cncn4)cc3=O)C2)s1", "Percent Effect": 11.7}, {"smiles": "Cc1ccc2oc(C(=O)N3CCc4nnc(N(C)C)cc4C3)cc2n1", "Percent Effect": 10.7}]}, {"biological_target": "Sialic acid-binding Ig-like lectin 9 (Homo sapiens) (UniProt Q9Y336)", "sequence (Q9Y336 whole entry)": "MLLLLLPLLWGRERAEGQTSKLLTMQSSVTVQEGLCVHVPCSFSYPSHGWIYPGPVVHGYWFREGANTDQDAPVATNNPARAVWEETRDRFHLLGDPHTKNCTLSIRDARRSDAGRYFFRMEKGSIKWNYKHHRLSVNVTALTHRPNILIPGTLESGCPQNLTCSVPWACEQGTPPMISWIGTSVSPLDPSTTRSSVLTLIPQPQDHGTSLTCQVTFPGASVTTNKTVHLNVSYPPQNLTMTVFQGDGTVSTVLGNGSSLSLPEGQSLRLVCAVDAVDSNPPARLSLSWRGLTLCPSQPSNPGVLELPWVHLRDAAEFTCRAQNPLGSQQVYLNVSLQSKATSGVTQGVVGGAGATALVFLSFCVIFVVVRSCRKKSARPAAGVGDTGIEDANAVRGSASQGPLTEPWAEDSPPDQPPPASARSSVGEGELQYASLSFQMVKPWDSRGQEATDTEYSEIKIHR", "test": "Hs-Siglec9 ALPHAscreen SOP 20170721", "parameters": "scale not given: direction of the effect not stated beside the values", "conditions": "10 µM", "units": {"Percent Effect": "%"}, "values": [{"smiles": "c1cnn(CC2CCCCN2Cc2cn3ccsc3n2)c1", "note": "(stereo not given)", "Percent Effect": 13.3}, {"smiles": "CN(Cc1nnc(-c2ccco2)o1)C1CCCN(c2cccnn2)C1", "note": "(stereo not given)", "Percent Effect": -14.4}, {"smiles": "O=C(NCCn1nc2ccccn2c1=O)c1cccc2[nH]ncc12", "Percent Effect": -7.98}, {"smiles": "Cc1nc(CN2CCCC(CCc3c(F)cccc3F)C2)c[nH]1", "note": "(stereo not given)", "Percent Effect": 23.7}, {"smiles": "CC(C)CN1C[C@@H]2CN(C(=O)[C@H]3CCCO3)C[C@@H]2C1=O", "Percent Effect": -1.93}, {"smiles": "CC(NC(=O)NCCCn1cncn1)c1ccccc1Cl", "note": "(stereo not given)", "Percent Effect": -2.84}, {"smiles": "Cc1[nH]ccc1C(=O)N1CCCC(c2nccn2Cc2cscn2)C1", "note": "(stereo not given)", "Percent Effect": 27.9}, {"smiles": "CCn1cc2c(n1)C(COC)CN(Cc1ccccn1)C2", "note": "(stereo not given)", "Percent Effect": -6.05}, {"smiles": "O=C1CCCc2nccc(-c3ccccc3)c21", "Percent Effect": -10}, {"smiles": "c1ccc(OCc2nnc3n2CCN(CC2CCOCC2)C3)nc1", "Percent Effect": -1.26}, {"smiles": "CN(C)CC1CN(Cc2ccsc2)Cc2nccn2C1", "note": "(stereo not given)", "Percent Effect": -4.24}, {"smiles": "CCOc1c(Cl)cccc1NCc1cc(C)on1", "Percent Effect": -8.13}, {"smiles": "O=C(NCc1cc[nH]n1)NCC(c1ccc(F)cc1)N1CCOCC1", "note": "(stereo not given)", "Percent Effect": -10.9}, {"smiles": "CCc1nccn1C1CCCN(C(=O)c2csc(NC(C)=O)n2)C1", "note": "(stereo not given)", "Percent Effect": 14.2}, {"smiles": "Cc1ccc(C(=O)N2CCC3(CC2)CCN(CCN(C)C)C3=O)cn1", "Percent Effect": -4.15}, {"smiles": "Cc1ccc(C(=O)N2CCN(Cc3ccsc3)CC2)n1C", "Percent Effect": 2.26}, {"smiles": "CS(=O)(=O)NCc1cc2n(n1)CCCN(Cc1cccc(C#N)c1)C2", "Percent Effect": 22.8}, {"smiles": "O=C(NCC1CC1)C1CCC2(CCN(C(=O)c3ccccn3)CC2)O1", "note": "(stereo not given)", "Percent Effect": -0.0517}, {"smiles": "O=C(NCc1cc[nH]n1)N(CCCO)C1CCc2ccccc21", "note": "(stereo not given)", "Percent Effect": -0.45}, {"smiles": "CCC(NC(=O)CC(F)(F)F)c1ccccc1OCC(=O)N1CCCC1", "note": "(stereo not given)", "Percent Effect": -4.51}, {"smiles": "CNC(=O)c1cccnc1Oc1ccccc1", "Percent Effect": 16.3}, {"smiles": "O=C(CSc1ccc(F)c(F)c1)NS(=O)(=O)c1ccc2c(c1)OCCO2", "Percent Effect": -9.59}, {"smiles": "CCSCCC(=O)NS(=O)(=O)c1ccc2c(c1)OCCO2", "Percent Effect": -9.92}, {"smiles": "CC1CCCCN1Cc1ccc(-c2ccccc2C(=O)O)cc1", "note": "(stereo not given)", "Percent Effect": 1.22}, {"smiles": "Cc1noc(C)c1C(=O)N1CC[C@H]2C[C@@H](c3nccs3)O[C@@H]2C1", "Percent Effect": 1.62}, {"smiles": "Cn1ccc(CN2CCC(NC(=O)Cc3ccccc3)CC2)cc1=O", "Percent Effect": -5.06}, {"smiles": "O=S(=O)(c1ccccc1)N1CCCCC1c1cc[nH]n1", "note": "(stereo not given)", "Percent Effect": -5.11}, {"smiles": "COCCN(C)C[C@@H]1CCC[C@@H]2CN(c3cc(OC)ncn3)C[C@@H]21", "Percent Effect": -3.68}, {"smiles": "CC(C)NC(=O)N1CCN(Cc2ccccn2)CC2(CC(=O)N(C)C2)C1", "note": "(stereo not given)", "Percent Effect": 1.64}, {"smiles": "CCn1nc(C)c(CCNC(=O)C2CCCN(C(=O)N(C)C)C2)c1C", "note": "(stereo not given)", "Percent Effect": -0.0434}, {"smiles": "Cc1cccc(C(=O)N2CCCN(Cc3cnn(C)c3)CC2)n1", "Percent Effect": 4.36}, {"smiles": "COCCC(=O)N1CCn2c(COCC3CC3)cnc2C1C", "note": "(stereo not given)", "Percent Effect": 6.82}, {"smiles": "c1ccc(CNC2CCc3ncnn3C2)nc1", "note": "(stereo not given)", "Percent Effect": -14.6}, {"smiles": "COCCOc1cccc(C(=O)N2CCCC(n3ccnc3C)C2)c1", "note": "(stereo not given)", "Percent Effect": 8.18}, {"smiles": "CC(C)N(Cc1nc2c(cnn2C)c(=O)[nH]1)c1ccccc1", "Percent Effect": -5.08}, {"smiles": "Cc1nc(CN2CCCC(CCc3ccc(F)cc3F)C2)c[nH]1", "note": "(stereo not given)", "Percent Effect": 37.1}, {"smiles": "COCC(C)N(C)C(=O)c1nc(S(C)(=O)=O)n2ccccc12", "note": "(stereo not given)", "Percent Effect": -5.8}, {"smiles": "Cc1ccccc1N1CC2(CCN(S(=O)(=O)c3cccs3)C2)CC1=O", "note": "(stereo not given)", "Percent Effect": -0.756}, {"smiles": "Cc1ccc(CN2CCCn3c(nc(Cn4cncn4)cc3=O)C2)s1", "Percent Effect": -3.78}, {"smiles": "Cc1ccc2oc(C(=O)N3CCc4nnc(N(C)C)cc4C3)cc2n1", "Percent Effect": 5.58}]}]}
